Data on six compounds can be found in PubChem BioAssay (NCATS).

Results filed as inconclusive are left out. Active and inactive are the calls of the source. Unless noted, calls follow the shape of the dose curve; as a rule, active = well fitted curve in either direction with a large enough effect (not every such curve was filed as active); inconclusive = small, poorly fitted or top-dose-only effect, or another doubt; inactive = flat fitted curve, though single readings scatter. Some results are limits rather than exact numbers.

Assay [1] deals with Lysosomal acid glucosylceramidase (Homo sapiens) (UniProt P04062). The experiment in a line: Glucocerebrosidase-p2 (AID 348; in the data active = potency below about 10 µM; also: potency is read from the fitted curve at half-maximal effect). As to conditions: purified GBA, blue fluorogenic substrate, 40 min. In outline:
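Compounds titrated from 0.6 nM upwards against 0.2 nM enzyme in pH 5.9 citric acid/KH2PO4, taurocholate, tween-20; blue fluorogenic substrate 80 uM, 40 min room temperature, stopped and read Ex 365/Em 440 for AC50.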

The nature of assay [2]: AP1 Signaling Pathway (AID 357). Also: % is scaled to controls: 0 for no effect and ±100 for the full control effect. As to conditions: ME-180 AP-1-bla reporter, EGF-induced, beta-lactamase ratio, 5 h; at 7.69 µM (top of the series) unless noted. The procedure, abridged: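 AP-1-bla ME-180 cells with beta-lactamase reporter under AP-1 response element, stimulated with EC50 EGF; compounds titrated, 5 hours at 37 degrees Celsius. CCF4 read at 460/530 nm ratio; positive and negative modulators judged by AC50.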

Assay [3] addresses Cytochrome P450 1A2 (Homo sapiens) (UniProt P05177). Put plainly: p450-cyp1a2 (AID 410; calls by dose curve; also: potency is read from the fitted curve at half-maximal effect). The settings on record: recombinant CYP1A2, luciferin-ME demethylation, luminescence; series mostly up to 57 µM. In outline: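 Inhibition was calculated relative to 57 uM furafylline (full inhibition). The reaction used human CYP1A2 at 20nM with Luciferin-ME at its Km, 100uM, driven by an NADPH-regenerating system for 60 min at room temperature.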

The nature of assay [4]: NFAT Signaling Pathway (AID 444).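 Also: carbachol stimulus at about its EC50 of 1 µM final; % is scaled to controls: 0 for no effect and ±100 for the full control effect.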 As to conditions: Jurkat NFAT-bla M1, carbachol, beta-lactamase ratio, 5 h; at 7.69 µM (top of the series) unless noted. The procedure, abridged:
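Read-out: CCF4 FRET ratio (460 nm/530 nm) after 1 h RT dye loading, used for %activity and AC50 from titration series. Cells: Jurkat NFAT-β-lactamase/M1 line, treated with compound plus 1 uM carbachol for 5 h, 37 °C.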

A short description of assay [5]: Stat Signaling Pathway (AID 446).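 Also: ME-180 cervical cancer cells given 40 pM IL-6 alongside compound; SIE-controlled beta-lactamase reporter measured as 460/530 nm FRET emission ratio; % is scaled to controls: 0 for no effect and ±100 for the full control effect.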 As to conditions: ME-180 (cervical carcinoma) SIE beta-lactamase reporter, IL-6 stimulated, 5 h; at 7.69 µM (top of the series) unless noted. The procedure, abridged:
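IL-6/STAT signaling read in ME-180 cells via an SIE beta-lactamase reporter. Stimulus was 40 pM IL-6 (its AC50) for 5 hrs, so both activation and inhibition register.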

The target in assay [6] is Glucocorticoid receptor (Homo sapiens) (UniProt P04150). The experiment in a line: GR-GFP Redistribution (AID 450;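 active = compounds whose dose series gives a full or clear partial fitted curve of increased nuclear translocation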; also: potency is read from the fitted curve at half-maximal effect). The settings on record: U2OS GR-GFP nuclear translocation, laser cytometry, 2 h.
Assay [7] has the same target. The experiment in a line: GR-EFC Redistribution (AID 451; calls by dose curve; also: potency is read from the fitted curve at half-maximal effect). The settings on record: CHO-K1 GR-EFC translocation, beta-gal luminescence, 2 h. The procedure, abridged: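 Translocation of GR-ED fusion to nuclear EA restores b-gal, read by luminescence after 1 h room-temperature detection. Engineered CHO-K1 biosensor cells, 1,000/well, exposed 2 h at 37 C to titrations up to 46 uM final.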

The target of assay [8] is Mitogen-activated protein kinase 10 (Mus musculus) (UniProt Q61831). The experiment in a line: JNK3 AlphaScreen Assay (AID 530).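 Also: kinase came from lysate of stimulated human HepG2 cells; signal reports phosphorylation of biotinylated GST-cJun 1-79 at Ser73 with 10 µM ATP; % is scaled to controls: 0 for no effect and ±100 for the full control effect.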 The settings on record: JNK3 lysate, c-Jun phosphorylation; series mostly up to 57.1 µM. In outline: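 Room-temperature AlphaScreen kinase assay; pre-activated HepG2 lysate as JNK3 source, biotin-GST-cJun(1-79) substrate, 10 uM ATP, compound 15 min preincubation.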
A general note: Alpha assays give light when donor and acceptor beads are brought close together.

The target of assay [9] is Cytochrome P450 3A4 (Homo sapiens) (UniProt P08684). The experiment in a line: qHTS Assay for Inhibitors and Substrates of Cytochrome P450 3A4 (AID 884; active = well fitted curve in the direction sought with a large enough effect; an effect the other way counts as inactive or inconclusive; also: potency is read from the fitted curve at half-maximal effect; nearly all actives have a fitted effect of over 50% in size). The settings on record: recombinant CYP3A4, Luciferin-PPXE luminescence; series mostly up to 57.1 µM. The procedure, abridged:
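20 nM human CYP3A4 with 25 uM Luciferin-PPXE (at KM) in 200 mM KPO4, preincubated 10 min with compound; NADPH regeneration started a 60 min RT reaction. Luciferin detected by luminescence, normalized to 57 uM ketoconazole as full inhibition.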

Assay [10] shares this target. Put plainly: qHTS Assay for Activators of Cytochrome P450 3A4 (AID 885; active = well fitted curve in the direction sought with a large enough effect; an effect the other way counts as inactive or inconclusive; also: nearly all actives have a fitted effect of over 65% in size). The settings on record: recombinant CYP3A4, Luciferin-PPXE luminescence, 60 min; series mostly up to 57.1 µM. In outline: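 Quantitative HTS format: compounds preincubated with 20nM human CYP3A4 and Luciferin-PPXE substrate at KM, reaction started by NADPH regeneration, stopped after 60 min, luciferase luminescence read 20 min later.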
(qHTS replaces the single test concentration by a dilution series.)

Assay [11] concerns the target Cytochrome P450 2C19 (Homo sapiens) (UniProt P33261). The experiment in a line: qHTS Assay for Inhibitors and Substrates of Cytochrome P450 2C19 (AID 899; active = well fitted curve in the direction sought with a large enough effect; an effect the other way counts as inactive or inconclusive; also: potency is read from the fitted curve at half-maximal effect; nearly all actives have a fitted effect of over 60% in size). The settings on record: recombinant CYP2C19, luciferin-H EGE luminescence; series mostly up to 57.1 µM. The procedure, abridged:
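5nM enzyme + 10uM Luciferin-H EGE (=KM), 50mM KPO4; cpd pin-transferred, 10 min 37C; NADPH regen, 60 min 37C; stopped w/ luciferin detection reagent, 20 min; luminescence. Normalized to 57uM ketoconazole (AC100).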

Assay [12] can be described thus: Confirmation and Secondary Assay for Modulators of Hemoglobin Beta Chain Splicing at IVS2 654 locus (AID 910; active = well fitted curve in the direction sought with a large enough effect; an effect the other way counts as inactive or inconclusive;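 also: HeLa cells stably carrying EGFP split by mutant beta-globin IVS2-654 intron; per-well total GFP intensity by laser scanning cytometry after 2-day treatment; % of control where 0% means no effect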). The settings on record: HeLa EGFP-654 splicing reporter, GFP fluorescence, 48 h; series mostly up to 38.3 µM. In outline: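 Readout: per-well total peak green fluorescence (488 nm ex, 500–520 nm em) from objects 5–250 µm, reflecting correct splicing of an EGFP-654 reporter. Compounds were applied for 2 days at 37 °C to overnight-plated HeLa EGFP-654 cells; controls were DMSO and 500 nM IVS2-654 PNA.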

The nature of assay [13]: Confirmation and Secondary Assay for Modulators of Hemoglobin Beta Chain Splicing at IVS2 705 locus (AID 930; active = well fitted curve in the direction sought with a large enough effect; an effect the other way counts as inactive or inconclusive;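 also: HeLa cells stably expressing the EGFP-705 splicing reporter; GFP fluorescence per well restored by corrected splicing of the IVS2-705 intron in EGFP; % of control where 0% means no effect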). The settings on record: HeLa EGFP-705 splicing reporter, GFP fluorescence, 48 h; series mostly up to 38.3 µM. In outline:
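HeLa EGFP-705 reporter; 500 cells/well, o/n 37C 5% CO2; cpd 2 d; 488 ex/500-520 em laser scan; total peak GFP intensity/well. Ref: 500 nM […] antisense PNA.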

A short description of assay [14]: qHTS Assay for Lipid Storage Modulators (AID 1519; calls by dose curve). As to conditions: Drosophila S3 cells, BODIPY lipid droplet/cell ratio, laser cytometry, cells loaded with oleic acid; for activity change, negative = inhibition: at 57.5 µM (top of the series). The procedure, abridged: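 Cells seeded at 5,000 per well were treated with compounds over a concentration series and loaded with oleic acid (400 uM, as added). Lipid droplet fluorescence (488 nm excitation, 500-530 nm channel) was read by laser-scanning cytometry and normalized to 20 uM Triacsin C.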

For assay [15], the target named is 3',5'-cyclic-AMP phosphodiesterase 4B (Homo sapiens) (UniProt Q07343). Put plainly: qHTS Assay for Inhibitors of PDE-IV (AID 607; active = well fitted activation curve with a large enough effect in the main read-out, with a control signal flat, not every such curve was filed as active; also: % of control where 0% means no effect). The settings on record: HEK293 ACTOne CNG channel cells, membrane potential fluorescence; series mostly up to 22.9 µM. In outline: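 Live HEK293 cells with a modified cyclic nucleotide-gated (CNG) channel report intracellular cAMP via membrane-potential dye fluorescence (ex 535/em 590 nm). Endogenous PDE-IV was targeted. Compounds were tested at up to 22.9 uM final; RO 20-1724 100 uM served as control.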

Assay [16] has as its target Ubiquitin carboxyl-terminal hydrolase 1 (Homo sapiens) (UniProt O94782). Put plainly: Inhibitors of USP1/UAF1: Pilot qHTS (AID 504865; active = well fitted curve in the direction sought with a large enough effect; an effect the other way counts as inactive or inconclusive;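 also: rhodamine fluorescence freed from ubiquitin-rhodamine substrate followed over time; top concentration of the series differs between compounds; % is scaled to controls: 0 for no effect and ±100 for the full control effect; nearly all actives have a fitted effect of over 35% in size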). The settings on record: purified USP1/UAF1, Ub-rhodamine cleavage fluorescence; series mostly up to 54.9 µM. The procedure, abridged: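 Kinetic fluorescence assay: 1nM USP1/UAF1, 15 min compound preincubation, then 150nM Ub-Rho; 480/540 nm.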

The mark [17] stands for this setting: measured here: cell count channel max response.
[18] abbreviates: measured here: lipid channel max response.

Lysosomal acid glucosylceramidase (Homo sapiens), sequence (P04062 whole entry, looked up): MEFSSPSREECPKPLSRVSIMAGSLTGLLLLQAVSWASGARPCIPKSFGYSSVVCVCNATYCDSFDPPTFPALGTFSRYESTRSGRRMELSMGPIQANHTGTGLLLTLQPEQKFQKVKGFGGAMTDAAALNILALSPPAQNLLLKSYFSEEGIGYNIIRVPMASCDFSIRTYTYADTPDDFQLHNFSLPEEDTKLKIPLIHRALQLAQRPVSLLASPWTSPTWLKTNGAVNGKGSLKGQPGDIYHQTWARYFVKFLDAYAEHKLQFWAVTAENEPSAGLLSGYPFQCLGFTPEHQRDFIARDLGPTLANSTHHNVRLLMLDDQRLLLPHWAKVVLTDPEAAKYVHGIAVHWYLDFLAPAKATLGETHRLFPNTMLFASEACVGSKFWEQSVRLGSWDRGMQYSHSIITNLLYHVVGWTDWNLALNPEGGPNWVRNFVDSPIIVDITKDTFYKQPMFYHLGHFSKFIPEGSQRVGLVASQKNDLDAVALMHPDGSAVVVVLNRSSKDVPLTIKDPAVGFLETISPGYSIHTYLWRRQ
3',5'-cyclic-AMP phosphodiesterase 4B (Homo sapiens), sequence (Q07343 whole entry, looked up): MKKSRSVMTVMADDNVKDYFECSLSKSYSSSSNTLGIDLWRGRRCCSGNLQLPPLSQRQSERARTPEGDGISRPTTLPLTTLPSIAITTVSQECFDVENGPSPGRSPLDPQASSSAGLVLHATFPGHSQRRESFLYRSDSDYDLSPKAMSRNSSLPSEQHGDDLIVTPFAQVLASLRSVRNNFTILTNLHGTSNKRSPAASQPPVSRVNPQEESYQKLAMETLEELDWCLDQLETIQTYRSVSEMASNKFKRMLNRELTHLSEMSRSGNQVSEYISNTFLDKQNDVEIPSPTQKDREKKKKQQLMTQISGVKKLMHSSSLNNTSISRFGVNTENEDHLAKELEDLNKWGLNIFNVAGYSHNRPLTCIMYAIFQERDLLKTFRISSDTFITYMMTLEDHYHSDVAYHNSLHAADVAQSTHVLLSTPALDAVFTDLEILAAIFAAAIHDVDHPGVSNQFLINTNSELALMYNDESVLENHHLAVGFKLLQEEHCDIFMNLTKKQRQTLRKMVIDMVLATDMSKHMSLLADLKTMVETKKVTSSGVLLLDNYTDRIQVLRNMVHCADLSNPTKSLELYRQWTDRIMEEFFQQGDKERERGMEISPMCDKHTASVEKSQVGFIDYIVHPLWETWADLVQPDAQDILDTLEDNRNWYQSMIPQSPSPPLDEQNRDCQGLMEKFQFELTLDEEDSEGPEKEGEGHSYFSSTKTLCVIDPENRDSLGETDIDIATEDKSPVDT
Cytochrome P450 1A2 (Homo sapiens), sequence (P05177 whole entry, looked up): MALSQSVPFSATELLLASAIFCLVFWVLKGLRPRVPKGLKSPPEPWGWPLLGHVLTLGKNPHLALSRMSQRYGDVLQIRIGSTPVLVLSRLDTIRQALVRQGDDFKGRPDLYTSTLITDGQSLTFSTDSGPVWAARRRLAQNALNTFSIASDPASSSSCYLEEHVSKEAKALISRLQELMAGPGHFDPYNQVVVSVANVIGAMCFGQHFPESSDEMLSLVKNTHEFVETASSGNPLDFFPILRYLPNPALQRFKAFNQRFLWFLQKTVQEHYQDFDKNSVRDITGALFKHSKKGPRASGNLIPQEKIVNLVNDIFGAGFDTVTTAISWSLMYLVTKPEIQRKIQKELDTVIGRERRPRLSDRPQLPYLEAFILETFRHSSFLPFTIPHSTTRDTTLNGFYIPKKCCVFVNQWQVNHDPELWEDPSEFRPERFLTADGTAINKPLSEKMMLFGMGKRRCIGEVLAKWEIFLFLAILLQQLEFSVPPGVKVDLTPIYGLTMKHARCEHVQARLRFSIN
Glucocorticoid receptor (Homo sapiens), sequence (P04150 whole entry, looked up, the tested form may be a part): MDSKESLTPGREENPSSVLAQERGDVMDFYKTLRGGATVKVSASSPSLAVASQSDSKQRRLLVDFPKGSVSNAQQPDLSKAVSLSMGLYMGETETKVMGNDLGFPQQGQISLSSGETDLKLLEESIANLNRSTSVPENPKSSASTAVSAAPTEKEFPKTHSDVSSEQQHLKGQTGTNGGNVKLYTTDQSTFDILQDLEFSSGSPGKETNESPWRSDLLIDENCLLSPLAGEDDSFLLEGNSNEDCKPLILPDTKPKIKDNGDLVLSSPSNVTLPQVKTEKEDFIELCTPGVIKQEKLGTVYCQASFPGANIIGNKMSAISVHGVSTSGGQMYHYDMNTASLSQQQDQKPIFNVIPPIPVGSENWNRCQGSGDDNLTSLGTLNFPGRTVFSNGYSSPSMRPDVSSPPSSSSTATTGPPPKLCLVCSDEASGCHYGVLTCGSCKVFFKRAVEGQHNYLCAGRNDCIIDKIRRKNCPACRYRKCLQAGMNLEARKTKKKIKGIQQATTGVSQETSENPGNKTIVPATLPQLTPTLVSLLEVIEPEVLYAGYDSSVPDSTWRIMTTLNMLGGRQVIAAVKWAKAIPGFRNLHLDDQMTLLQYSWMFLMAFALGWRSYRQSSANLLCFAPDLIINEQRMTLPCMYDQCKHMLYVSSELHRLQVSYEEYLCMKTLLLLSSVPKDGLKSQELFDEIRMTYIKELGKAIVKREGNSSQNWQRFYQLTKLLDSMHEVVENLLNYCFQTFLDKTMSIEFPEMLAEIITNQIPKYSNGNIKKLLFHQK
Ubiquitin carboxyl-terminal hydrolase 1 (Homo sapiens), sequence (O94782 whole entry, looked up): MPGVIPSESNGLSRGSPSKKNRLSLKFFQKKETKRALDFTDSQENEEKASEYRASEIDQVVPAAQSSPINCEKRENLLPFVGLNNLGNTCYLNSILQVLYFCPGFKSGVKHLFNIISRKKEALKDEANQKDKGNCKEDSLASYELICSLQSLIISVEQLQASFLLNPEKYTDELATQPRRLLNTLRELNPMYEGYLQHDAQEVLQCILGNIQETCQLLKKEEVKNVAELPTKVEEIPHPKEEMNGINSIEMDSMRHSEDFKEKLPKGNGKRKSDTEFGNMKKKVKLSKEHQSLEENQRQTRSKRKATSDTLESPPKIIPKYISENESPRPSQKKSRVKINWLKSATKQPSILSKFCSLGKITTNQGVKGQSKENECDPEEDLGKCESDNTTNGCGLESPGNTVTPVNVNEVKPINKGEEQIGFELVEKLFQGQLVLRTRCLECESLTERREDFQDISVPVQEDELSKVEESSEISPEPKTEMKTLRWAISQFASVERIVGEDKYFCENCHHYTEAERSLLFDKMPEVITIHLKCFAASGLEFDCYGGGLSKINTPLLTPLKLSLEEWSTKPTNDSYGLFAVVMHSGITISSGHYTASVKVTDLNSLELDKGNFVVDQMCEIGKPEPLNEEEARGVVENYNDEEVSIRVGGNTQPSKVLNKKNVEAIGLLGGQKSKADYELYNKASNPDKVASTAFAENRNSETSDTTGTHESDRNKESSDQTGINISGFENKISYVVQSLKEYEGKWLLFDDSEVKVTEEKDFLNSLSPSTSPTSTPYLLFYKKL
Cytochrome P450 3A4 (Homo sapiens), sequence (P08684 whole entry, looked up): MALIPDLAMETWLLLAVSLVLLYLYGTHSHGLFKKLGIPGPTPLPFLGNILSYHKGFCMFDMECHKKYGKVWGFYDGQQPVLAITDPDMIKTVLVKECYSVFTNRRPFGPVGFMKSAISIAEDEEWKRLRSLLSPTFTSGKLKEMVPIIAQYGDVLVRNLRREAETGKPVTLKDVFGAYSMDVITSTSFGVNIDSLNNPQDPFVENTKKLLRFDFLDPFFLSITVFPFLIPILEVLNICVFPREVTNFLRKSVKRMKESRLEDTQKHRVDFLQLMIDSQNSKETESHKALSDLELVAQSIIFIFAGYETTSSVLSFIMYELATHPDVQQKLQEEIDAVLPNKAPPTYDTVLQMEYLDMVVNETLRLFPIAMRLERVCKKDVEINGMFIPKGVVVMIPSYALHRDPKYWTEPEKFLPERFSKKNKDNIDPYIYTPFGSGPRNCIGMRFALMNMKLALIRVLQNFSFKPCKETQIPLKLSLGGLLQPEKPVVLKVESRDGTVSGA
Cytochrome P450 2C19 (Homo sapiens), sequence (P33261 whole entry, looked up): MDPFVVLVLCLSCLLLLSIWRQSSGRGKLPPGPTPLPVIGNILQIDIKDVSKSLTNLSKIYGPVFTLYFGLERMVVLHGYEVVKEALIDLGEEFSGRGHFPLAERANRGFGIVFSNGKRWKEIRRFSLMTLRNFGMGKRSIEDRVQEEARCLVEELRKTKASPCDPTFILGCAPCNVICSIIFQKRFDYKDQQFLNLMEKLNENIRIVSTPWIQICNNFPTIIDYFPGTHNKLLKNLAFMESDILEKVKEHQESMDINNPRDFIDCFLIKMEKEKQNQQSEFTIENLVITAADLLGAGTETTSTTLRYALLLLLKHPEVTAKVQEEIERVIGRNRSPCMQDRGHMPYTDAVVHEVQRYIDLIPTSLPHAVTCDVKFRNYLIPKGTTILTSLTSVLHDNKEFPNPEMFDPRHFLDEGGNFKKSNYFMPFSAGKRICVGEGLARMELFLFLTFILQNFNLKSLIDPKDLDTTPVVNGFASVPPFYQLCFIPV

As to `COc1ccccc1-c1ccc2ncnc(N(C)C)c2c1`, the Potency in assay [1] was > 11.4 µM (inactive); in [3], 1.26 µM (active); in [6] it was > 46 µM (inactive); in assay [7], > 46 µM (inactive); in assay [9] it was 5.01 µM (active); in [11], 0.501 µM (active). Moreover, the activity change, negative = inhibition was -19.5% (inactive) in assay [2], -2.93% (inactive) in [4] and 4.68% (inactive) in assay [14]. In addition, the activity, negative = inhibition in assay [5] is -12.7% (inactive). Moreover, the Potency entry in assay [8], in assay [10] and in [12] was “inactive” in each case. The call in assay [13] was inactive. The max response was -12.6% in assay [14] (setting [17]) and -7.7% in assay [14] (setting [18]).

In the case of `COc1ncc2nc(-c3ccc(Cl)cc3)c(=O)n(-c3ccccc3)c2n1`, the Potency was > 11.4 µM (inactive) in assay [1], 1.58 µM (active) in assay [3], > 9.22 µM (inactive) in assay [6] and > 46 µM (inactive) in assay [7]. The activity change, negative = inhibition is -12.8% (inactive) in assay [2], -0.099% (inactive) in [4] and -0.888% (inactive) in assay [14]. In addition, the activity, negative = inhibition in assay [5] is 0.109% (inactive). Also, the Potency result in assay [8] and in [15] was “inactive” in each case. Also, the max response in [14] (setting [17]) came to 12%; in assay [14] (setting [18]), 16.2%.

`Cc1cccc(CNc2nc(-c3ccoc3)nc3ccccc23)c1`: the Potency in assay [1] is > 11.4 µM (inactive); in assay [3], 1.26 µM (active); in assay [6] it was > 46 µM (inactive); in assay [7] it was > 46 µM (inactive); in assay [9] it was 6.31 µM (active); in assay [11], 7.94 µM (active). In addition, the figures for the activity change, negative = inhibition in [2], in assay [4] and in assay [14] were -0.544% (inactive), -3.51% (inactive) and 11.1% (inactive), respectively. For the same compound, in assay [5], the activity, negative = inhibition was -10.1% (inactive). In addition, the Potency entry in assay [8], in assay [10] and in [12] was “inactive” in each case. The max response is -24.1% in assay [14] (setting [17]) and -2.26% in [14] (setting [18]).

For `CN(C)c1ccc(-c2cc(NCc3cccnc3)ncn2)cc1`, the Potency is > 11.4 µM (inactive) in [1]; 0.398 µM (active) in [3]; > 46 µM (inactive) in assay [6]; > 46 µM (inactive) in assay [7]; 3.16 µM (active) in assay [9]. Besides, the activity change, negative = inhibition in assay [2] was -9.72% (inactive); in [4] it was 5.75% (inactive); in assay [14], 7.63% (inactive). Moreover, the activity, negative = inhibition in assay [5] is 0.912% (inactive). Besides, the Potency entry in [8], in [15], in [10], in [12] and in assay [16] was “inactive” throughout. Besides, in [13], the call was inactive. In addition, the max response in assay [14] (setting [17]) was determined as 14.7%; in assay [14] (setting [18]), 22.6%.

Turning to `COc1ccc2[nH]cc(CCNc3ncncc3-c3ccccc3CN(C)C)c2c1`, the Potency in assay [1] was > 11.4 µM (inactive); in [3], 20 µM (active); in assay [6], > 46 µM (inactive); in [7], > 46 µM (inactive); in [9], 0.631 µM (active). In addition, the activity change, negative = inhibition was -7.44% (inactive) in [2], -7.95% (inactive) in [4] and 2.99% (inactive) in assay [14]. Besides, in [5], the activity, negative = inhibition was 0.332% (inactive). The Potency result in assay [8], in assay [15], in [10], in assay [12] and in assay [16] was “inactive” throughout. Besides, the call in [13] was inactive. In addition, the max response in [14] (setting [17]) is -0.105%; in [14] (setting [18]), 4.99%.

Regarding `COc1cccc(-c2nccc(NC3CCNCC3)n2)c1`, the Potency was > 11.4 µM (inactive) in assay [1], 6.31 µM (active) in [3], > 46 µM (inactive) in assay [6] and > 46 µM (inactive) in [7]. For the same compound, the values for the activity change, negative = inhibition in assay [2], in assay [4] and in assay [14] were 6.93% (inactive), 8.54% (inactive) and 0.723% (inactive), respectively. Further, the activity, negative = inhibition in assay [5] was 14.2% (inactive). In addition, the Potency entry in assay [8], in assay [15], in assay [12] and in [16] was “inactive” each time. Also, the call in [13] was inactive. For the same compound, the max response in [14] (setting [17]) was determined as 4.24%; in assay [14] (setting [18]), 1.95%.
